Test systems include T-47D breast; BT-549 breast; MDA-MB-435 melanoma; MCF7 breast; HCT-116 colon; HCC-2998 colon; KM12 colon; SW-620 colon.
Holding throughout (experiment): NCI-60 one-dose screen, 48 h (100 = growth as untreated, 0 = no growth, -100 = all killed)
What all share (conditions): 10 µM unless noted

The structures appear in SMILES notation. This is part of a sample that, as a whole, favours compounds with a hit. Of some 83,000 tested, about 20% had one in any assay.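 Compound tested at a single concentration for 48 hours in 96-well plates; a percent growth value below 10 was scored as active.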 Unmarked numbers belong to inactive results. Activity calls are given as the source filed them.

Turning to `CC(=O)CSc1ncnc2nc[nH]c12`, the growth was 82% in the experiment on T-47D breast; 102% in the experiment with BT-549 breast; 89.7% with MDA-MB-435 melanoma; 74.7% in the experiment with MCF7 breast; 88.7% with HCT-116 colon; 97.5% in the experiment with HCC-2998 colon. For the same compound, in the experiment on KM12 colon, the growth was 123%.

In the case of `COc1cccc2c1Cc1ccccc1-2`, the growth with T-47D breast is 101%; with BT-549 breast it was 106%; in the experiment on MDA-MB-435 melanoma it was 103%; in the experiment with MCF7 breast, 100%; in the experiment on HCT-116 colon it was 101%; with HCC-2998 colon, 98.5%. Moreover, in the experiment on KM12 colon, the growth is 104%.

Take `O=C(O)c1ccc(OCc2ccccc2)cc1`: the growth with T-47D breast was 83.7%; with BT-549 breast, 104%; in the experiment on MDA-MB-435 melanoma, 108%; in the experiment on MCF7 breast, 96.5%; in the experiment on HCT-116 colon, 93%; in the experiment with HCC-2998 colon it was 101%. Also, in the experiment on KM12 colon, the growth was 111%.

Take `C=C1C(=O)C2CCN1CC2`: the growth with T-47D breast is 98%; in the experiment on BT-549 breast, 96.9%; with SW-620 colon it was 67.2%; with MCF7 breast, 94.3%; with HCT-116 colon, 56.4%; in the experiment with HCC-2998 colon, 106%.

On to `COc1nc2ccccc2s1`, for which the growth was 99.2% with T-47D breast; 90.6% with BT-549 breast; 105% in the experiment on MDA-MB-435 melanoma; 87.8% in the experiment with MCF7 breast; 103% in the experiment with HCT-116 colon; 102% with KM12 colon.

For `CC(=O)c1cccs1`, the growth in the experiment with T-47D breast is 90%; in the experiment on BT-549 breast it was 97%; with MDA-MB-435 melanoma, 109%; in the experiment on MCF7 breast, 94.6%; in the experiment with HCT-116 colon, 97.4%; with HCC-2998 colon, 98.4%. Moreover, the growth in the experiment with KM12 colon is 102%.

As for `O=C(O)C1CCCN1C(=O)OCc1ccccc1` (stereo not drawn), the growth in the experiment with T-47D breast was 102%; with BT-549 breast, 85.8%; in the experiment on MDA-MB-435 melanoma it was 102%; in the experiment with MCF7 breast, 90%; in the experiment on HCT-116 colon, 107%; in the experiment with KM12 colon, 113%.

`CC(C)(C)NCCC(O)c1cc(C(F)(F)F)nc2c(C(F)(F)F)cccc12` (stereo not drawn): the growth was 86.8% in the experiment with T-47D breast; 86.5% with BT-549 breast; 82.3% with MDA-MB-435 melanoma; 92.6% in the experiment on MCF7 breast; 56.8% in the experiment on HCT-116 colon; 58.7% with KM12 colon.

Consider `Cn1c(=O)[nH]c2ccccc2c1=O`, for which the growth is 95.2% in the experiment with T-47D breast; 91.3% with BT-549 breast; 101% with MDA-MB-435 melanoma; 90.2% in the experiment with MCF7 breast; 103% in the experiment with HCT-116 colon; 112% with HCC-2998 colon. In addition, the growth with KM12 colon was 102%.

In the case of `CCOC(=O)c1cc(Cl)c(O)c(Cl)c1`, the growth was 118% in the experiment with T-47D breast; 105% in the experiment on BT-549 breast; 109% in the experiment on SW-620 colon; 98.1% in the experiment on MCF7 breast; 102% with HCT-116 colon; 112% with HCC-2998 colon.

As for `C=C(c1ccc(N(C)C)cc1)c1ccc(N(C)C)cc1`, the growth in the experiment on T-47D breast was 26.9%; with BT-549 breast, -5.95% (active); in the experiment with MDA-MB-435 melanoma it was -67.6% (active); in the experiment with MCF7 breast, 13.5%; with HCT-116 colon, 5.45% (active); with HCC-2998 colon it was 5.58% (active). In the experiment with KM12 colon, the growth was 26.5%.

Take `CNc1ccccc1C(N)=O`: the growth is 98.1% with T-47D breast; 101% in the experiment on BT-549 breast; 105% in the experiment with MDA-MB-435 melanoma; 96.8% in the experiment with HCT-116 colon; 106% in the experiment with HCC-2998 colon; 101% in the experiment with KM12 colon.

For the compound `O=C1C=C(c2ccccc2)C(O)(c2ccccc2)C1` (stereo not drawn), the growth in the experiment with T-47D breast is 90.6%; in the experiment with BT-549 breast it was 94.8%; in the experiment on MDA-MB-435 melanoma, 97.4%; in the experiment with MCF7 breast, 98.2%; in the experiment with HCT-116 colon it was 98.4%; in the experiment with HCC-2998 colon it was 122%. For the same compound, the growth with KM12 colon was 107%.

For the compound `CCOC(=N)CC(=O)Nc1cccc(C)c1Cl`, the growth in the experiment on T-47D breast was 95%; with BT-549 breast it was 103%; with MDA-MB-435 melanoma it was 98.6%; with MCF7 breast, 89.5%; with HCT-116 colon, 96.3%; in the experiment with HCC-2998 colon, 102%. Further, the growth in the experiment with KM12 colon was 96.7%.

As for `Cc1ccc(S(N)(=O)=O)cc1Cl`, the growth was 102% with T-47D breast; 114% in the experiment on MDA-MB-435 melanoma; 114% in the experiment with SW-620 colon; 96.3% with MCF7 breast; 104% in the experiment with HCT-116 colon; 116% in the experiment on HCC-2998 colon. In addition, the growth in the experiment on KM12 colon is 112%.

For the compound `O=C(NCc1ccco1)Nc1cccc2c(NC(=O)NCc3ccco3)cccc12`, the growth was 69.2% [100 µM] in the experiment on T-47D breast; 57.1% [100 µM] in the experiment with BT-549 breast; 23.1% [100 µM] in the experiment on SW-620 colon; 60.1% [100 µM] with MCF7 breast; 15% [100 µM] in the experiment with HCT-116 colon; 74.5% [100 µM] with HCC-2998 colon. The growth in the experiment on KM12 colon is 61.1% [100 µM].

As to `CCN(CC)CCOC(=O)Nc1c(C(C)C)cccc1C(C)C`, the growth in the experiment on T-47D breast is 103%; with MDA-MB-435 melanoma it was 102%; with SW-620 colon, 118%; in the experiment on MCF7 breast, 101%; in the experiment with HCT-116 colon it was 101%; in the experiment on HCC-2998 colon, 114%.

For the compound `COC1CC(OC(=O)c2ccc([N+](=O)[O-])cc2)C(COC(=O)c2ccc([N+](=O)[O-])cc2)O1` (stereo not drawn), the growth was 104% with T-47D breast; 116% in the experiment with BT-549 breast; 99.7% with SW-620 colon; 91.5% in the experiment with MCF7 breast; 105% with HCT-116 colon; 112% with HCC-2998 colon. For the same compound, the growth in the experiment on KM12 colon is 109%.

As to `CCC(=O)Oc1c(C)cc(O)c2ccccc12`, the growth was 79.5% in the experiment on T-47D breast; 82.1% in the experiment on BT-549 breast; 103% with SW-620 colon; 93.3% in the experiment on MCF7 breast; 70% in the experiment with HCT-116 colon; 106% in the experiment on HCC-2998 colon. Moreover, the growth in the experiment on KM12 colon was 88.6%.

Turning to `Clc1ncnc2nc[nH]c12`, the growth with T-47D breast is 90.7%; in the experiment on MDA-MB-435 melanoma it was 106%; in the experiment with SW-620 colon it was 103%; in the experiment on MCF7 breast, 94.9%; in the experiment with HCT-116 colon, 102%; with HCC-2998 colon, 89.6%. Moreover, the growth with KM12 colon is 105%.

The values above are taken from PubChem BioAssay (NCI).
